Results as given in PubChem BioAssay.
The source made the active and inactive calls. Unless noted, the rule behind the calls is not given here.

Tests used:
[1] = tested on: Wnt5a (protein binding on small-molecule microarray); assay: Wnt5a binders on small-molecule microarray, primary screen, biophysical, 635/667 nm fluorescence (AID 1142); settings: 635 nm fluorescence, higher = more signal;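 note: fluorescence read at 667 nm with signal to noise per printed feature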
[2] = cell viability in Huh7 cells, primary screen, cytotoxicity control for HCV replication inhibitor project, CellTiter-Glo luminescence, basal, 48 h (AID 1143); settings: Huh7 HCV replicon, higher = more signal, called active from +8 up or from −8 down;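 note: Huh7 hepatoma cells carrying a hepatitis C replication reporter with no stimulus; test concentration not given here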
[3] = P. aeruginosa biofilm formation inhibitors, primary screen, PAO1 strain, BacTiter-Glo luminescence, LB-PBS (AID 1144); settings: 12 h, higher = more signal
[4] = CREB reporter modulators without forskolin, primary screen, cell-based, PC12, CRE-LacZ reporter, unstimulated (AID 1145); settings: no forskolin, luminescence, 4.5 h, higher = more signal, called active from +8 up or from −8 down
[5] = CREB reporter modulators under forskolin, primary screen, cell-based, PC12, CRE-LacZ reporter, forskolin-stimulated (AID 1146); settings: luminescence, 4.5 h, higher = more signal, called active from +8 up or from −8 down;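 note: PC12 cells with 6xCRE LacZ reporter stimulated by forskolin 10 µM; beta-galactosidase reporter signal reflecting CREB driven transcription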
[6] = target: Streptavidin (Streptomyces avidinii) (UniProt P22629); assay: streptavidin binders on small-molecule microarray, primary screen, artefact control for SMM compound annotation, biophysical, 635/667 nm fluorescence (AID 1147); settings: streptavidin binding, higher = more signal;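 note: signal reflects streptavidin binding to arrayed compounds as a control protein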
[7] = small-molecule binders of probe aInhba, primary screen, biochemical, small-molecule microarray, 635/667 nm fluorescence (AID 1148); settings: higher = more signal;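 note: score merges 667nm spot fluorescence with signal-to-noise for antibody binding to printed compounds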
Torsin-1A (Homo sapiens) [8] = target: Torsin-1A (Homo sapiens) (UniProt O14656); assay: torsin A binders from cell lysate, primary screen, small-molecule microarray, wild-type, 635/667 nm (AID 1149); settings: COS7 hTOR1A-WT lysate, 635 nm fluorescence, higher = more signal
Torsin-1A (Homo sapiens) [9] = target: Torsin-1A (Homo sapiens) (UniProt O14656); assay: small-molecule binders of mutant TOR1A in lysate, primary screen, cell lysate, small-molecule microarray, COS7 lysate, 635/667 nm fluorescence (AID 1150); settings: COS7 hTOR1A mutant lysate, 635 nm fluorescence, higher = more signal;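 note: score pools 667 nm emission and signal to noise measuring lysate protein binding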
[10] = tested on: Sonic hedgehog protein (Shh); assay: small-molecule binders of Shh protein, primary screen, biochemical, small-molecule microarray, 635/667 nm fluorescence (AID 1151); settings: small-molecule microarray binding, 635 nm fluorescence; higher = more signal;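 note: Shh protein binding to compounds spotted on small-molecule microarray slides; score combines spot fluorescence intensity with signal-to-noise across triplicate slides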
[11] = E. coli DRC41 culture turbidity changes, primary screen, E. coli filamentation inducer project, strain DRC41, OD650, 48 h (AID 1152);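 note: E. coli MC1000 strain DRC41 lacking acrAB efflux pump and sulA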; settings: E. coli DRC41 (acrAB sulA), higher = more signal, called active from +8 up or from −8 down
[12] = small-molecule binders of probe aLefty1, primary screen, biochemical, small-molecule microarray, 635/667 nm fluorescence (AID 1153); settings: higher = more signal;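 note: score merges spot fluorescence with signal-to-noise ratio from the scanned slide images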
[13] = PSAC antagonists in infected red cells, primary screen, cell-based, P. falciparum Indochina, OD700, 1 h (AID 1154); settings: P. falciparum Indochina infected RBC osmotic lysis, higher = more signal, called active from +8 up or from −8 down
[14] = PSAC antagonists in infected red cells, primary screen, cell-based, P. falciparum Indochina, OD700, 2 h (AID 1155);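 note: lysis reports solute entry through the parasite surface anion channel PSAC; channel blockers reduce lysis of infected cells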; settings: P. falciparum Indochina infected erythrocytes, osmotic lysis OD700; higher = more signal, called active from +8 up or from −8 down
[15] = osmotic lysis modulators in infected erythrocytes, primary screen, PSAC antagonist project, cell-based, P. falciparum Indochina, OD700, 3 h (AID 1156); settings: higher = more signal, called active from +8 up or from −8 down
[16] = PSAC antagonists in infected red cells, primary screen, cell-based, P. falciparum Indochina, OD700, 18 h (AID 1157); settings: P. falciparum Indochina infected erythrocytes, osmotic lysis OD700, 18 h; higher = more signal, called active from +8 up or from −8 down
[17] = modulators of S6 phosphorylation in cells, primary screen, cell-based, A549, cytoblot, luminescence, serum-stimulated (AID 1158); settings: A549 phospho-S6 cytoblot, 5 h, higher = more signal;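 note: serum-stimulated A549 lung adenocarcinoma cells; signal is phosphorylated S6 detected by cytoblot immunostaining with HRP secondary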
[18] = target: NADPH oxidase 2 (Homo sapiens) (UniProt P04839); assay: NOX2-dependent H2O2 signal modulators, primary screen, NOX inhibitor project, cell-based, HEK293-NOX2, PMA-stimulated, Amplex Red fluorescence (AID 1159); settings: 45 min, higher = more signal, called active from +8 up or from −8 down; note: test concentration not given here
[19] = target: NADPH oxidase 4 (Homo sapiens) (UniProt Q9NPH5); assay: NOX4-dependent H2O2 signal modulators, primary screen, NOX inhibitor project, cell-based, HEK293-NOX4, tetracycline-induced, Amplex Red fluorescence (AID 1160); settings: 45 min, higher = more signal, called active from +8 up or from −8 down
[20] = target: NADPH oxidase 5 (Homo sapiens) (UniProt Q96PH1); assay: NOX5-dependent H2O2 signal modulators, primary screen, NOX inhibitor project, cell-based, HEK293-NOX5, Amplex Red fluorescence (AID 1161); settings: HEK293-NOX5, ionomycin, 45 min, higher = more signal
NADPH oxidase 5 (Homo sapiens), sequence (Q96PH1 whole entry, looked up): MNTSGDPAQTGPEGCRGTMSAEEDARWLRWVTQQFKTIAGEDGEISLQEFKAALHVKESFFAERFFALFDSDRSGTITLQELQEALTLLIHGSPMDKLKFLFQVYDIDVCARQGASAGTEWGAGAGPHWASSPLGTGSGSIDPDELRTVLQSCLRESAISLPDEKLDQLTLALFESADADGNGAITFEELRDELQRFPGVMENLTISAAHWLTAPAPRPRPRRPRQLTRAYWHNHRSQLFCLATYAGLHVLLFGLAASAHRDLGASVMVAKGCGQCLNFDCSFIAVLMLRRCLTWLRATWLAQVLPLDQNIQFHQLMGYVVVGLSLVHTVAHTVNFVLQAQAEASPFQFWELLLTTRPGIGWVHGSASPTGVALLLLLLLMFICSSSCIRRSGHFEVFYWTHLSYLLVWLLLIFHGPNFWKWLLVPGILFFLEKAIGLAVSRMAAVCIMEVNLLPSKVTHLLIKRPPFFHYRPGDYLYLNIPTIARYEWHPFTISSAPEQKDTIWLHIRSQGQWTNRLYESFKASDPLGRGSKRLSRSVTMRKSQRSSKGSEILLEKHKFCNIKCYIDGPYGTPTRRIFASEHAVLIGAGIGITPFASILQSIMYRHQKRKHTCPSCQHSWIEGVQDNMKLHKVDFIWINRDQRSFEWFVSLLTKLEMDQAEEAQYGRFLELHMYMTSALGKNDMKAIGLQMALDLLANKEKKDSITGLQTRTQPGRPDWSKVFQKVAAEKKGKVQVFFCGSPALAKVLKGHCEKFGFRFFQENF

Torsin-1A (Homo sapiens), sequence (O14656 whole entry, looked up): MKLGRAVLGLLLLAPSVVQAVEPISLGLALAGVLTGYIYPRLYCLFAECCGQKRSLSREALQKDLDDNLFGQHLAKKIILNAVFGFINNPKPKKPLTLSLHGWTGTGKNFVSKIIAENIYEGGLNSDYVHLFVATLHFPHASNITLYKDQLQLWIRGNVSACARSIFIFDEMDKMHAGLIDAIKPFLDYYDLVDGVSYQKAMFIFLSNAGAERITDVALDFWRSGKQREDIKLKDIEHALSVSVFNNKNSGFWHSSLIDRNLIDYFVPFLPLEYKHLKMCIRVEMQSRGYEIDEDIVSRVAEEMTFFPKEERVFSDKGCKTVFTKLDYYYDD
Streptavidin (Streptomyces avidinii), sequence (P22629 whole entry, looked up): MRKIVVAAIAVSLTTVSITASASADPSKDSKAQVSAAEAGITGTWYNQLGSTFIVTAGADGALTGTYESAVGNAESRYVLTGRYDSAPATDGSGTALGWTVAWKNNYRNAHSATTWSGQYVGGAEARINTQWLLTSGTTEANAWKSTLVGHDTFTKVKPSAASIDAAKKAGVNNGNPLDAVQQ
NADPH oxidase 2 (Homo sapiens), sequence (P04839 whole entry, looked up): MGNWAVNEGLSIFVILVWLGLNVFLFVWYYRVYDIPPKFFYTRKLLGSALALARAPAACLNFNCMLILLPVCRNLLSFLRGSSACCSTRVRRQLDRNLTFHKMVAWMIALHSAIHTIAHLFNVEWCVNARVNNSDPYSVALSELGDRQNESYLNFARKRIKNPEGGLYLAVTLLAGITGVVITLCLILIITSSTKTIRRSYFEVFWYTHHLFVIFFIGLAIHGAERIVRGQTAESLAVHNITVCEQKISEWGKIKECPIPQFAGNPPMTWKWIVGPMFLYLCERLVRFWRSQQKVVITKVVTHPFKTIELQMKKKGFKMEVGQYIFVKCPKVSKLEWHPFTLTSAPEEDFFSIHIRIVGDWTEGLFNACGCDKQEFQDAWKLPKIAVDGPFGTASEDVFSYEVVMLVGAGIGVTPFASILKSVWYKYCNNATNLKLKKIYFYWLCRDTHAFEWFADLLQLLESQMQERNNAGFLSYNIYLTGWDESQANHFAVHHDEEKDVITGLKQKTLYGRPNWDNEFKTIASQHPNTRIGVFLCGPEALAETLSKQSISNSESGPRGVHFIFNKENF
NADPH oxidase 4 (Homo sapiens), sequence (Q9NPH5 whole entry, looked up): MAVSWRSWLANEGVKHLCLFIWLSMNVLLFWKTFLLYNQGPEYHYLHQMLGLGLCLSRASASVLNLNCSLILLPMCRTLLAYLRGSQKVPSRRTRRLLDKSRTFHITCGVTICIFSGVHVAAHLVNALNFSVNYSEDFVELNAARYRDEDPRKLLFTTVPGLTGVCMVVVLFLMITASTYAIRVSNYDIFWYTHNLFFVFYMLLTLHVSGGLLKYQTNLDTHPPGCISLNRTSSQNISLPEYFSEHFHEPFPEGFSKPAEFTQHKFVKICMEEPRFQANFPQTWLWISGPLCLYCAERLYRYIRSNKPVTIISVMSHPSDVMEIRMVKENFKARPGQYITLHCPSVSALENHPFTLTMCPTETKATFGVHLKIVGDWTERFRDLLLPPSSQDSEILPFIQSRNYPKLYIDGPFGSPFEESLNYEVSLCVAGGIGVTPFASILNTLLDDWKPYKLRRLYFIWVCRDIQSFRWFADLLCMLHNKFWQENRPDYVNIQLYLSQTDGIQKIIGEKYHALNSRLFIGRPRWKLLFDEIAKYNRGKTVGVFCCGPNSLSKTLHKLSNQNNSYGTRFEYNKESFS

| SMILES | composite z-score [1] | z-score [2] | z-score [3] | z-score [4] | z-score [5] | composite z-score [6] | composite z-score [7] | composite z-score (Torsin-1A (Homo sapiens) [8]) | composite z-score (Torsin-1A (Homo sapiens) [9]) | composite z-score [10] | z-score [11] | composite z-score [12] | z-score [13] | z-score [14] | z-score [15] | z-score [16] | z-score [17] | z-score [18] | z-score [19] | z-score [20] |
| --- | --- | --- | --- | --- | --- | --- | --- | --- | --- | --- | --- | --- | --- | --- | --- | --- | --- | --- | --- | --- |
| CCN(CC)c1ccc(N2CC=CC34O[C@@H]5/C=C\CCCOC(=O)C5[C@H]3C(=O)N(CCCCCO)[C@@H]4C2=O)cc1 (stereo not given in full) | -0.704 | -0.119 (inactive) | 2.25 (inactive) | 0.605 (inactive) | 0.417 (inactive) | -1.45 | -0.211 | -2.51 | -1.91 | -0.155 | -1.06 (inactive) | -0.0479 | 1.03 (inactive) | 0.0039 (inactive) | -0.656 (inactive) | -0.28 (inactive) | -0.486 | 0.516 (inactive) | -0.21 (inactive) | 1.41 |
| O=C1OCC=C[C@H]2OC34C=CCN(CCN5CCOCC5)C(=O)[C@H]3N(CCCCCO)C(=O)[C@@H]4[C@@H]12 (stereo not given in full) | -0.304 | 0.0976 (inactive) | 0.0824 (inactive) | 2.22 (inactive) | -0.555 (inactive) | 0.257 | -0.128 | -0.419 | 0.11 | 0.175 | -0.457 (inactive) | -0.045 | 1.69 (inactive) | 0.526 (inactive) | 1.5 (inactive) | 0.0882 (inactive) | 2.31 | 0.922 (inactive) | 0.379 (inactive) | 2.1 |
| C=CCC(OC(C)=O)[C@@H]1[C@@H](N(Cc2ccc(-c3cccc(C(F)(F)F)c3)o2)C(=O)c2cccc3ccccc23)c2cc(OCCCO)ccc2N1C(=O)c1ccc(-c2ccccc2)cc1 (stereo not given in full) | 0.0391 | -1.63 (inactive) | 0.595 (inactive) | -0.272 (inactive) | -0.262 (inactive) | 0.0133 | -0.0112 | 0.1 | -0.138 | 1.06 | -0.985 (inactive) | -0.012 | 0.531 (inactive) | 0.431 (inactive) | 2.33 (inactive) | 0.485 (inactive) | -0.326 | -0.959 (inactive) | -1.45 (inactive) | -1.08 |
| C=CCOC(=O)[C@@H]1[C@H]2C(=O)O[C@H](c3ccccc3)[C@H](c3ccccc3)N2[C@H](c2ccc(OCCOC(=O)[C@H]3C[C@H]4C(=O)N[C@@H](Cc5ccccc5)C(=O)N4[C@H]3c3cccc(OCCO)c3)cc2)[C@@]12C(=O)Nc1ccc(I)cc12 | 0.776 | -0.467 (inactive) | -0.787 (inactive) | 6.98 (inactive) | 11.6 (active) | 0.502 | 0.294 | 0.787 | 0.959 | 2.02 | -0.804 (inactive) | 0.403 | 1.94 (inactive) | 1.79 (inactive) | -1.66 (inactive) | 0.619 (inactive) | 0.652 | 2.21 (inactive) | 0.45 (inactive) | 1.98 |
| COCCOC(=O)N1C(=O)[C@@]2(c3cc(C#CCNC(N)=O)ccc31)[C@H](C(=O)N1CCCCCCC1)[C@H]1C(=O)O[C@H](c3ccccc3)[C@H](c3ccccc3)N1[C@@H]2c1ccc(OCCO)cc1 | 0.0855 | -0.897 (inactive) | -1.52 (inactive) | 0.22 (inactive) | -0.311 (inactive) | 0.32 | 0.232 | 0.0121 | 0.145 | 0.438 | 0.0904 (inactive) | 0.174 | 4.45 (inactive) | 1.89 (inactive) | 1.99 (inactive) | 1.25 (inactive) | 0.437 | 1.53 (inactive) | 1.25 (inactive) | 0.0911 |
| COC(=O)[C@@]1(Cc2ccc(F)cc2)[C@H]2c3cc(C(=O)N(C)C)n(CCSCCO)c3C[C@H]2CN1C(=O)c1ccccc1 | -0.0292 | -0.259 (inactive) | -0.482 (inactive) | -0.565 (inactive) | 0.222 (inactive) | 0.352 | -0.0001 | 0.0627 | 0.387 | -0.509 | -0.683 (inactive) | -0.0901 | 0.621 (inactive) | -0.383 (inactive) | -0.662 (inactive) | 0.397 (inactive) | -0.426 | 0.746 (inactive) | -0.303 (inactive) | -0.572 |
| C[N+](C)(C)CCCCCCNC(=O)[C@H]1C[C@H]2C(=O)N3CCC[C@H]3C(=O)N2[C@H]1c1cccc(OCCO)c1 | 0.544 | -0.0803 (inactive) | 0.236 (inactive) | -0.532 (inactive) | -0.583 (inactive) | -0.278 | -0.0112 | 1.98 | 1.71 | 2.15 | -0.507 (inactive) | 0.0683 | 5.47 (inactive) | 0.64 (inactive) | -2.56 (inactive) | 0.498 (inactive) | -0.632 | 1.18 (inactive) | 1.27 (inactive) | 0.865 |
| C[C@]12C(=O)N(CCCO)[C@@H]3C(=O)N(c4ccc(Cl)cc4)CC=CC31O[C@@H]1/C=C\CCCOC(=O)C12 (stereo not given in full) | -0.408 | 0.231 (inactive) | 0.993 (inactive) | -0.212 (inactive) | -0.221 (inactive) | -1.19 | -0.218 | -1.88 | -1.13 | 0.399 | -0.511 (inactive) | -0.0203 | 1.29 (inactive) | 0.396 (inactive) | -0.423 (inactive) | 0.211 (inactive) | -0.332 | 1.53 (inactive) | 0.84 (inactive) | 2.71 |
